Source: PubChem BioAssay (several laboratories)
DAT uptake mod – changed human dopamine transporter uptake under cocaine IC80. Q01959. actives 1.3% (n = 110,000). B-score at 10 µM. LLC-PK1 hDAT cells, [14C]-dopamine uptake with cocaine IC80; actives deviate in either direction;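 active means Z score or B-score, a plate-position-corrected score, falls beyond the plate's 99.7% confidence bounds, in either direction; inactive means both scores lie inside the 99.7% bounds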;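 further: scored against the spread of the other compound wells on the same plate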
Target sequence (Q01959 whole entry, looked up): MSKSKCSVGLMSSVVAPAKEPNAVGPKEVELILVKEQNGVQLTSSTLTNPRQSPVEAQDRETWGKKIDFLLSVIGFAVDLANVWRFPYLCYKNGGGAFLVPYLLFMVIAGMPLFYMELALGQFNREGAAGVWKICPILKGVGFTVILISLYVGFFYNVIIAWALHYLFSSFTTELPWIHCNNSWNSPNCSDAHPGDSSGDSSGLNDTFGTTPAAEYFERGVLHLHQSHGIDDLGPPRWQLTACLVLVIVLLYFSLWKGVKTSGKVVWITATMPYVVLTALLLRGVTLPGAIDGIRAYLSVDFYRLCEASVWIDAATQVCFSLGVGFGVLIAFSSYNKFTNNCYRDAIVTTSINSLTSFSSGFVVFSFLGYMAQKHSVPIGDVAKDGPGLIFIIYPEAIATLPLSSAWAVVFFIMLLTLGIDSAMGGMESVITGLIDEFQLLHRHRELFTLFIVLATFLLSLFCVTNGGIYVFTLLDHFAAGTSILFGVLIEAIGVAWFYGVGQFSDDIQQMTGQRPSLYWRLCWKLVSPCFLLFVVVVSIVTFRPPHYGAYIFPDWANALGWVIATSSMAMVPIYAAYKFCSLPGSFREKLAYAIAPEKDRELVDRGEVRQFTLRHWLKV
CYP2C19 inhib – human CYP2C19 inhibition. actives 21% (n = 96,000). inhibition, % at 5 µM. P33261. CYP2C19 Supersomes, luciferin-H EGE luminescence, 30 min;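 active means CYP2C19 inhibition above a set limit at 5 µM in the primary screen, cut at about 50% in these data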;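 further: plate controls were negative control wells for no effect and 2.5 mM tranylcypromine positive control for full effect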
CYP2C9 inh – inhibitors of human CYP2C9; inhibition, % at 5 µM; AID 777; actives 20% (n = 96,000); CYP2C9 Supersomes, luciferin-H conversion, luminescence; P11712;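 active means blocking of liver enzyme CYP2C9 beyond about 50% at 5 µM, limit read from the data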
D1 mod – D1 dopamine receptor (human) allosteric modulation; P21728; HEK293 D1, CRE-luciferase, dopamine EC30 potentiation; actives deviate in either direction; B-score at 10 µM; actives 5.9% (n = 58,000);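 active means luminescence count or its row- and column-corrected plate score outside the 99.7% band of the plate's sample wells, on either side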
CYP2C9 activ – increases human cytochrome P450 2C9 activity. AID 1024. actives 1.4% (n = 96,000). activation factor at 5 µM. P11712. recombinant CYP2C9, luciferin-H conversion, luminescence; stronger effect = higher value; factor 1 = untreated enzyme, 0 = blocked;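 active means activation factor of 2 or more for CYP2C9 at a 5 µM dose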;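 further: 0 = sulfaphenazole-blocked wells and 1 = vehicle-only wells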
CYP2C19 activ – increases human CYP2C19 enzyme activity. P33261. recombinant CYP2C19, luciferin-H EGE luminescence; stronger effect = higher value; 0 = fully inhibited enzyme, 1 = untreated enzyme. activation factor at 5 µM. 96,000 tested, under 10 active;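 active means activation factor of at least 2 at 5 µM in the primary screen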;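 further: 0 = wells with 2.5 mM tranylcypromine and 1 = vehicle-only wells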
The depositor's hits bear a star; x = no result given. Compounds with a hit are over-represented: about 28% of the library has one in this group of screens.

SMILES	DAT uptake mod	CYP2C19 inhib	CYP2C9 inh	D1 mod	CYP2C9 activ	CYP2C19 activ
c1ccc(-c2nc(N3CCCCCC3)c3ccccc3n2)nc1	2.1*	-10	48	2.9	0.5	1.1
COc1cc(-c2nn3c(C4CCCCC4)nnc3s2)cc(OC)c1OC	2.2	22	84*	x	0.2	0.8
c1ccc2c(c1)[nH]c1c(N3CCC4(CC3)OCCO4)ncnc12	0.13	68*	38	0.46	0.6	0.3
O=C(Cn1nc(-c2ccccc2F)ccc1=O)NCc1ccc2c(c1)OCO2	-1.5	72*	56*	0.55	0.4	0.3
COC(=O)C(C(=O)OC)N1C(=O)CCC1=O	-1.1	-11	-4	0.11	1	1.1
CCOc1ccc(C(C)NC(=O)CCC(=O)O)cc1 (configuration not stated)	0.18	2	8	-0.23	0.9	1
CCOC(=O)c1cnc(-n2cc(C)cn2)nc1Nc1ccccc1OCC	-0.089	-19	-19	0.038	1.2	1.2
COc1ccc(OC)c(CCNC(=O)Cn2sc3nc(C)cc(C)c3c2=O)c1	0.23	22	65*	-0.046	0.4	0.8
CCOCC(O)CS(=O)Cc1ccccc1 (configuration not stated)	-0.011	6	-5	0.7	1.1	0.9
Cc1cc(C)c(C(=O)C2OC(=O)C(C)(C)C(=O)C2(C)C)c(C)c1 (configuration not stated)	0.47	92*	90*	x	0.1	0.1
CC1=C(C(=O)OCc2ccc3c(c2)OCO3)C(c2ccc(F)cc2)NC(=O)N1 (configuration not stated)	-0.36	33	52*	-1.7	0.5	0.7
COc1ccccc1NC(=O)N(C1CCCC1)C1CCN(C(C)=O)CC1	1	-6	-6	-0.29	1.1	1.1
COc1ccc(OC)c(NC(=O)Nc2ccccc2C)c1	1.8	67*	29	-1.2	0.7	0.3
CCOC(=O)C1=C(C)Nc2ccccc2N=C1NC(=O)c1cccc(S(=O)(=O)NCc2ccccc2)c1	-0.55	-7	33	x	0.7	1.1
CC(C)(C)CC(=O)Nc1ccc(Nc2ccccc2)cc1	-0.2	13	39	x	0.6	0.9
CC(C)(C)C(=O)Nc1nnc(CSCc2ccccc2F)s1	-0.2	59*	56*	x	0.4	0.4
CCOc1ccc(-c2nc(-c3cccnc3)no2)cc1	0.16	x	x	x	x	x
O=C(Nc1ccc(Cl)cc1C(=O)N1CCOCC1)c1ccco1	-1	-9	2	-0.31	1	1.1
CCOCCc1nnc(NC(=O)C(CC)c2ccccc2)s1 (configuration not stated)	0.73	56*	87*	x	0.1	0.4
CCc1ccccc1NC(=O)COC(=O)C1CC(=O)N(c2ccc(F)cc2)C1 (configuration not stated)	-0.72	10	3	0.19	1	0.9
Cc1ccc(NC(=O)CSC2=C(C#N)C(c3ccco3)CC(=O)N2)cc1 (configuration not stated)	-0.55	81*	50	x	0.5	0.2
COc1ccc(-c2nnc3sc(-c4ccccn4)nn23)cc1	1.9	39	57*	0.25	0.4	0.6
CNC(=O)Nc1ccccc1NC(=O)NC	0.013	-8	-17	-0.12	1.2	1.1
COc1c(Br)cc(Br)cc1C(=O)O	0.0022	-17	6	-0.069	0.9	1.2
COc1cccc(NS(=O)(=O)c2ccc3c(c2)n(C)c(=O)c(=O)n3C)c1	1.3	35	50	0.48	0.5	0.6
SMILES	DAT uptake mod	CYP2C19 inhib	CYP2C9 inh	D1 mod	CYP2C9 activ	CYP2C19 activ
CCOC(=O)c1c(NC(=O)c2noc3c2CCCC3)sc2c1CCCC2	x	x	x	0.13	x	x
COc1ccc(N=C2S/C(=C\c3cc(C)n(C)c3C)C(=O)N2C)cc1	2	51*	55*	x	0.4	0.5
Cc1nn(C)c(C)c1S(=O)(=O)N(CC(=O)Nc1ccccn1)c1ccc(C(C)C)cc1	0.67	x	x	x	x	x
COC(=O)[C@H](CCSC)NC(=O)Nc1cc(C)ccc1C	0.34	3	0	0.039	1	1
Cc1cc(/C=C(/C#N)c2cccc(F)c2)c(C)n1-c1cccnc1	0.52	89*	99*	0.53	0	0.1
CC1CCCC(C)N1c1nnc(NC(=O)c2cc(-c3ccc(Br)cc3)on2)s1 (configuration not stated)	x	52*	74*	x	0.3	0.5
CCC(Sc1nc2cc3c(cc2c(=O)n1Cc1ccco1)OCO3)C(=O)Nc1cccc(OC)c1 (configuration not stated)	0.16	24	60*	0.95	0.4	0.8
CCOC(=O)Cc1csc(NC(=O)CC)n1	-1.4	-2	2	-1.5	1	1
COc1cccc(N2CC(O)=C(c3ccccc3)C2=N)c1	x	12	-6	x	1.1	0.9
COc1ccc(-c2cn3c(C)c(C(=O)N4CCCc5ccccc54)sc3n2)cc1	1.9	x	x	0.014	x	x
COC(C[C@@H](O)CC(=O)COCc1ccccc1)OC	0.28	x	x	x	x	x
COc1ccccc1C(=O)Nn1cnc2ccccc2c1=O	0.16	13	17	-0.13	0.8	0.9
O=C(c1ccccc1)c1cnc(-c2ccc(Cl)cc2)s1	2.1	34	37	x	0.6	0.7
O=C(c1ccco1)N(CCCN1CCOCC1)c1nc(-c2ccc(F)cc2)cs1	1.3	37	67*	-1.3	0.3	0.6
O=C(c1cccnc1)N1CCN(C(=O)c2cccs2)CC1	-0.22	27	3	x	1	0.7
O=C1NC2(CCCCC2)C(=O)N1/N=C/c1ccc(O)cc1O	2.2	13	-219	x	3.2*	0.9
Cc1ccccc1Cn1ccc(NC(=O)c2cnn3c(C(F)(F)F)cc(-c4ccco4)nc23)n1	1.4	48	61*	-4.4*	0.4	0.5
COc1cccc(N2CCN(c3c(C#N)c(C(F)(F)F)nn3C)CC2)c1	0.47	94*	92*	x	0.1	0.1
Cc1c(C(=O)N2CCCC2)sc(NC(=O)c2ccccc2)c1C#N	1.5	x	x	x	x	x
CCCNC(=O)c1ccccc1NS(=O)(=O)c1ccc2c(c1)OCCO2	0.24	44	-104	-0.0043	2*	0.6
CSCC[C@H](NC(=O)OC(C)(C)C)C(=O)N/N=C/c1c(C)[nH]c(=O)[nH]c1=O	x	15	10	x	0.9	0.8
Cc1sc2nc(SCc3nc(-c4cccs4)no3)n(-c3ccccc3)c(=O)c2c1C	0.38	20	66*	x	0.3	0.8
CCOC(=O)c1[nH]c2ccccc2c1NC(=O)C1CCCC1	-0.37	x	x	6.9*	x	x
CN(C1CCS(=O)(=O)C1)S(=O)(=O)c1cccc2nsnc12 (configuration not stated)	0.097	-3	-10	-0.43	1.1	1
